Hit rate of the full screen: of about 330,000 compounds, about 1,900 (0.58%) were called active. Roughly 4% stayed inconclusive and do not appear here. Cut-off read from the data, not from the text of the source: inconclusive = inhibition above about 70% without an active follow-up result; inactive = below that. The list is a sample of the results. Entries with a potency or affinity are not part of this list.
assay: M. tuberculosis growth inhibition, HTS (AID 449762);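 note: bacterial growth assessed after seven days of incubation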; conditions: M. tuberculosis H37Rv growth inhibition, 7H9 media; at 25 µM; active compounds read high

SMILES | inhibition
Cc1ccc(NC(=S)N2CCN(c3ccccn3)CC2)c(C)c1 | 5.35% (inactive)
Cc1c(N=NC2=C(O)CC(C)(C)CC2=O)cc2c(c1[N+](=O)[O-])C(C)(C)CC2(C)C | 6% (inactive)
O=[N+]([O-])c1ccc(Nc2ccc(F)cc2)nc1 | -2.27% (inactive)
COc1ccc(NC(=O)COC(=O)c2cc3c(s2)CCC3)cc1 | 9.83% (inactive)
NC(=O)c1ccc(NC(=O)COC(=O)c2cc3c(s2)CCC3)cc1 | 6.74% (inactive)
CCN1CCN(c2nc(C)c3c(n2)CC(C)CC3=O)CC1 (stereo not given) | 11.3% (inactive)
COC(=O)c1ccc(COc2cc([N+](=O)[O-])cc3cccnc23)o1 | -2.4% (inactive)
COC(=O)c1ccc(COc2cc([N+](=O)[O-])cc3cccnc23)cc1 | 3.92% (inactive)
O=C(CN1c2ccccc2Sc2ccccc21)N/N=C/c1ccc(Cl)cc1Cl | 4% (inactive)
COc1ccccc1C(=O)NNC(=O)C12CC3CC(CC(C3)C1)C2 | -6.93% (inactive)
Cc1cc(C)c2c(CN3CCN(Cc4ccccc4)CC3)cc(=O)oc2c1 | 0.88% (inactive)
Cc1ccc2c(CN3CCN(Cc4ccccc4)CC3)cc(=O)oc2c1C | 3.31% (inactive)
Fc1ccccc1N1CCN(C(c2ccncc2)c2nnnn2C2CCCC2)CC1 (stereo not given) | -0.2% (inactive)
O=C(NCCO)c1cccc(S(=O)(=O)N2CCCCC2)c1 | -4.67% (inactive)
CC1CC(C)CN(C(=O)CN2C(=O)NC3(CCCCCC3)C2=O)C1 (stereo not given) | 6.02% (inactive)
COC(=O)CSc1nsc(SCC(=O)OC)c1C#N | -0.76% (inactive)
CSc1snc(SCC(N)=O)c1C#N | -0.39% (inactive)
N#Cc1c(SCC(=O)OCc2ccccc2)nsc1SCC(=O)OCc1ccccc1 | 14.1% (inactive)
CC(=O)CSc1nsc(SCC(C)=O)c1C#N | -3.69% (inactive)
CCC(C)N(C(=O)COC(=O)c1nc2nc(C)cc(C)n2n1)C1CCS(=O)(=O)C1 (stereo not given) | 5.26% (inactive)
CCCOc1ccc(CC2CCC(=O)NC2=O)cc1 (stereo not given) | 5.69% (inactive)
COc1ccc(CNS(=O)(=O)c2ccc3c(c2)NC(=O)C(C)S3)cc1 (stereo not given) | 6.65% (inactive)
CCc1c(C)sc(NC(=S)N2CC(C)OC(C)C2)c1C(=O)OC (stereo not given) | 3.86% (inactive)

SMILES | inhibition
CCc1c(C)sc(NC(=S)N2CCN(S(C)(=O)=O)CC2)c1C(=O)OC | 0.54% (inactive)
CCN(CC(=O)NCc1ccc(Cl)cc1)C(=O)CN1C(=O)NC(C)(c2ccccc2)C1=O (stereo not given) | -3.75% (inactive)
CCC(C)NC(=O)c1cn(-c2cccc(OC)c2)c(=O)c2ccccc12 (stereo not given) | 4.02% (inactive)
CCOC(=O)C(C)NC(=O)c1cn(-c2ccc(OC)cc2)c(=O)c2ccccc12 (stereo not given) | 3.17% (inactive)
N#C/C(C(N)=O)=C1/SC=C(c2ccccc2)N1c1ccccc1 | -6.75% (inactive)
NS(=O)(=O)c1ccc(NC(=S)NC(=O)c2ccc(Br)o2)cc1 | -3.72% (inactive)
Cc1ccc(S(=O)(=O)NC(=O)Nc2ccc(C)cc2C)cc1 | -6.63% (inactive)
Cn1c(=O)c2c(ncn2CC(=O)Nc2ccc(N3CCOCC3)cc2)n(C)c1=O | -5.62% (inactive)
O=C(O)CN=CC1=C(O)CC(c2ccccc2)CC1=O (stereo not given) | 4.73% (inactive)
N/C(Cc1ccc(Cl)cc1)=N\OC(=O)c1ccc2ccccc2c1 | 0.18% (inactive)
N/C(Cc1ccc([N+](=O)[O-])cc1)=N\OC(=O)c1ccc([N+](=O)[O-])cc1 | 44.8% (inactive)
CCCCn1c(N)c(N(CCOC)C(=O)c2cccc(S(=O)(=O)N3CCCCCC3)c2)c(=O)[nH]c1=O | -2.07% (inactive)
CC(=O)Oc1ccc(C#C/C=C2\c3ccccc3C(=O)N2c2ccccc2)cc1 | 22.6% (inactive)
CC(=O)Oc1cccc(N2C(=O)c3ccccc3C2=O)c1 | -13.4% (inactive)
Cc1nc2c(cc1NC(=O)C(C)(C)C)nc(C)n2Cc1ccccc1 | -8.25% (inactive)
Nc1ccc2oc(-c3ccccc3Cl)cc(=O)c2c1O | -3.11% (inactive)
O=c1cc(-c2ccccc2Cl)oc2cccc(O)c12 | 1.24% (inactive)
COc1ccccc1N(CC(=O)NCCSC(C)(C)C)S(C)(=O)=O | 2.68% (inactive)
CN1CCN(CC(=O)Nc2c(C(=O)c3ccccc3)oc3ccccc23)CC1 | 3.75% (inactive)
COc1ccc2oc(C(=O)c3ccccc3)c(NC(=O)CN3CCN(C)CC3)c2c1 | 15.4% (inactive)
COC(C[C@@H]1O[C@H]1C(=O)COCc1ccccc1)OC | -5.79% (inactive)
O=C(Cn1ccc([N+](=O)[O-])n1)NCc1cccnc1 | 4.03% (inactive)
CCCCSC1(SCCCC)N=C(N)C2(C#N)C(c3ccccc3)NC(C)=CC12C#N (stereo not given) | -0.17% (inactive)

SMILES | inhibition
CCCC(=O)Nc1ccccc1NC(=O)CCC | 0.31% (inactive)
CCC(=O)Nc1cccc2ccccc12 | -0.62% (inactive)
COc1ccc(C(=O)N(c2ccc(OC)cc2)S(=O)(=O)c2cccs2)cc1 | 4.22% (inactive)
NC(=O)CSc1nc2cc(Cl)ccc2c(=O)n1C1CCCCC1 | -1.2% (inactive)
COc1ccc(-c2cc3c(=O)n(CC(=O)NCc4ccccc4OC)ncn3n2)cc1 | -8.29% (inactive)
C/C(=N/NC(=O)c1cccs1)c1ccc(N2CCOCC2)cc1 | -6.32% (inactive)
CC1(c2cccc([N+](=O)[O-])c2)CC(C)(C)N(C(=O)c2ccccc2)c2ccccc21 (stereo not given) | 1.14% (inactive)
CC(=O)N1c2ccccc2C(C)(c2ccccc2)CC1(C)C (stereo not given) | -5.59% (inactive)
Cc1cc(C)c(S(=O)(=O)c2ccccc2C)c(SCC(C)C)n1 | 11% (inactive)
Cc1sc2ncn(/N=C/c3ccco3)c(=O)c2c1C | -10.2% (inactive)
Cc1ccc(/C=N/n2cnc3sc(-c4ccccc4)cc3c2=O)o1 | 44.5% (inactive)
CCCCn1nnnc1SCC(=O)Nc1cccc(C)c1 | 7.62% (inactive)
COc1ccc(CCN(C)C(=O)c2ccc(COc3ccccc3)o2)cc1OC | 2.55% (inactive)
CC(O)(CS(=O)(=O)Cc1ccccc1)c1ccccc1Cl (stereo not given) | -7.18% (inactive)
Cn1cnnc1SCC(=O)Nc1nc(-c2ccc(F)cc2)cs1 | -5.61% (inactive)
CCCn1c(N2CCN(CC(=O)Nc3ccc4c(c3)OCCO4)CC2)nc2ccccc21 | -1.09% (inactive)
O=C(NCCN1CCOCC1)NC1(C(F)(F)F)Oc2ccc(Cl)cc2O1 (stereo not given) | 66.9% (inactive)
O=C(Nc1cc(N2CCOCC2)ncn1)NC1(C(F)(F)F)Oc2ccccc2O1 | -1.34% (inactive)
CCOC(=O)c1[nH]c2ccc(F)cc2c1NC(=O)CN1CCc2cc(OC)c(OC)cc2C1 | 11.2% (inactive)
CCOC(=O)c1[nH]c2ccc(OCC)cc2c1NC(=O)CN1CCN(c2ccccc2)CC1 | -2.46% (inactive)
CNC(=S)N(C)CCc1cc2c(c(OC)c1C=C1C(=O)NC(=O)NC1=O)OCO2 | -4.55% (inactive)
Cc1cc(C(=O)N[C@@H](c2ccccc2)[C@]2(C)C[C@H]2[C@@H](C)C(=O)Nc2ccc3ccccc3c2)no1 | 49.4% (inactive)
C[C@@H](C(=O)Nc1ccc2ccccc2c1)[C@@H]1C[C@@]1(C)[C@@H](NC(=O)c1ccccc1)c1ccccc1 | 27.7% (inactive)

SMILES | inhibition
Cc1ccc(/C=C/C(=O)N2CCN(S(=O)(=O)c3cccs3)CC2)o1 | -4.62% (inactive)
Cc1ccc(S(=O)(=O)N2CCN(Cc3nc4sc5c(c4c(=O)[nH]3)CCCC5)CC2)cc1 | 1.29% (inactive)
CC(C)c1ccc(/C=N/NC(=O)c2c(Cl)cnn2C)cc1 | -0.44% (inactive)
Cc1ccc(S(=O)(=O)Oc2ccc(/C=N/NC(=O)c3c(Cl)cnn3C)cc2)cc1 | 25.4% (inactive)
Fc1ccc(CN2CCN(c3ccc(Cl)cc3)CC2)cc1 | 9.18% (inactive)
CCn1c(N)c(C(=O)NCc2cccnc2)sc1=S | -1.76% (inactive)
S=c1[nH]nc(C2CCCCC2)n1/N=C/C(Cl)=C\c1ccccc1 | -11% (inactive)
Cc1cc(-c2n[nH]c(=S)n2/N=C/C(Cl)=C/c2ccccc2)n[nH]1 | 1.35% (inactive)
S=c1[nH]nc(C2CCCCC2)n1/N=C/c1ccccc1 | 9.46% (inactive)
CC(/C=N/n1c(-c2cc(C)[nH]n2)n[nH]c1=S)=C\c1ccccc1 | -2.29% (inactive)
Fc1cccc2sc(Nc3nc4cc5c(cc4s3)OCCO5)nc12 | 45.4% (inactive)
Cc1c(Cl)cccc1NC(=S)N(CCN(C)C)C(C)c1ccccn1 (stereo not given) | 0.24% (inactive)
CCO[C@@H]1OC(C(=O)Nc2ccccc2)=C[C@H](c2ccc3c(c2)OCO3)[C@H]1CCCO | 13.4% (inactive)
COc1cc(NC(=O)COC(=O)c2cc(S(=O)(=O)N3CCCCC3)ccc2Cl)c(C)cc1[N+](=O)[O-] | -2.58% (inactive)
CCN1C(=O)[C@H]2[C@@H](c3ccc(-c4ccc(C(C)=O)cc4)cc3)N3CCC[C@@]3(C(=O)OC)[C@H]2C1=O | 21.2% (inactive)
CCOc1ccc(C2c3[nH]c4ccccc4c3C[C@H]3C(=O)N(C4CC4)CC(=O)N23)cc1OC (stereo not given in full) | 4.59% (inactive)
COc1ccc(C2c3[nH]c4ccccc4c3C[C@H]3C(=O)N(C4CCN(Cc5ccccc5)CC4)CC(=O)N23)c(OC)c1 (stereo not given in full) | 30.2% (inactive)
COc1ccc(-c2nc3c(s2)CN(S(C)(=O)=O)CC3)cc1OC | -6.59% (inactive)
Cc1nn(-c2ccccc2)c(Cl)c1C(=O)N(C)CC(=O)Nc1cccc(F)c1 | 0.93% (inactive)
CCCn1c(-c2cc(OC)c(OC)c(OC)c2)nc2c1c(=O)[nH]c(=O)n2Cc1ccccc1 | -2.63% (inactive)
Cc1nn(-c2ccccc2)cc1C(c1c(N)[nH]c(=S)[nH]c1=O)c1c(N)[nH]c(=S)[nH]c1=O | 4.9% (inactive)

Reference: PubChem BioAssay AID449762 (Southern Research Specialized Biocontainment Screening …, 2010)
